# Test results published in PubChem BioAssay (NCATS).
# Records with an inconclusive call do not appear. Calls of active or inactive are those of the source. Calls follow the shape of the dose curve; as a rule, active = well fitted inhibition curve with a large enough effect; inconclusive = small, poorly fitted or top-dose-only effect; inactive = flat fitted curve, though single readings scatter.
# System: Zika virus NS2B-NS3 protease
# Assay: Primary screen GU AMC qHTS for Zika virus inhibitors (AID 1347154); also: nearly all actives have a fitted effect of over 70% in size;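 as to activity change, negative = inhibition: 0% = no-inhibitor control and -100% = no-enzyme control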
# Conditions: Zika NS2B-NS3 unlinked protease, AMC fluorogenic substrate; series mostly up to 54.1 µM; activity change, negative = inhibition: at the top concentration
# From the text: Avindra Nath, Ph.D., National Institute of Neurological Disorders and Stroke (NINDS), Bethesda, MD
# Radhakrishnan Padmanabhan, Ph.D., Georgetown University (GU), Washington D.C.
# Zika Virus causes congenital defects, including microcephaly and is associated with Guillain-Barre syndrome, eningoencephalitis and myelitis in infected adult. […] Using a target-based approach, we hope to establish a screening paradigm to uncover novel, cell-active NS2B-NS3 protease (Zika Virus) specific inhibitors from NCATS' collection of small molecules using qHTS.
# Early Translation Branch (ETB)
# National Center for Advancing Translational Sciences (NCATS), Rockville, MD
# National Institute of Health (NIH), Bethesda, Maryland
# Padmanabhan lab provided the NS2B hydrophilic domain and NS3 protease domain in a noncovalent complex used for the unlinked assay. Control compound aprotinin is obtained from Thermo Scientific (#78432; Waltham, Massachusetts). NS2B-NS3 AMC substrate (Bz-Nle-Lys-Arg-Arg-AMC; Nle-KRR-AMC) purchased from Bachem (#I-1995; Torrance, CA). Ac-VKTGKR-AMC purchased from Genscript or Bachem, Ac-FAAGKR-AMC purchased from Genscript, Ac-GLVKRR-AMC purchased from Genscript, Ac-LKKR-AMC purchased from Genscript.
# GU AMC unlinked NS2B-NS3 protease qHTS protocol
# Briefly, 3 microL of Zika virus unlinked NS2B-NS3 protease (25 nM for linked final concentration), in assay buffer (10 mM Tris-HCl pH 8.0 with 0.01% Tween 20) was dispensed into a 1,536-well solid-bottom black plate (Greiner Bio One, Monroe, NC). […] Plates were then read immediately on a ViewLux High-throughput CCD imager (PerkinElmer, Waltham, MA) equipped with standard UV fluorescence optics (340(30) nm excitation, 450(20) nm emission) then incubated (room temperature, protected from light) for 15 minutes (~20% conversion). The change in fluorescence intensity over the 15-minute reaction period was normalized against no-inhibitor and no-enzyme controls and the resulting percent inhibition data were fitted to a 4-parameter Hill equation. Aprotinin was used as the intraplate control.
# Potency is read from the fitted curve at half-maximal effect.
SMILES,"activity change, negative = inhibition",Potency
C[C@@H]1O[C@H](O[C@@H]2C[C@@H](O)[C@]3(CO)[C@H]4[C@H](O)C[C@]5(C)[C@@H](C6=CC(=O)OC6)CC[C@@]5(O)[C@@H]4CC[C@]3(O)C2)[C@@H](O)[C@H](O)[C@H]1O,4.24% (inactive),–
O=C1NCN(c2ccccc2)C12CCN(C[C@H]1COc3ccccc3O1)CC2,21.1% (inactive),–
C(=C/c1ccccc1)/CN1CCN(CCOC(c2ccccc2)c2ccccc2)CC1,-0.0032% (inactive),–
Clc1ccc(C2CC3CCC2N3)cn1 (stereo not given),–,inactive
C=C1[C@@H](C)[C@H]2[C@H](Cc3ccccc3)NC(=O)[C@]23OC(=O)/C=C/[C@H](O)CCC[C@@H](C)C/C=C/[C@H]3[C@@H]1O,18% (inactive),–
O[C@@H]1[C@H](O)[C@H]2[C@@H](O)CCN2C[C@@H]1O,8.72% (inactive),–
CCN1C[C@]2(COC)[C@H](O)C[C@H](OC)[C@]34C1C([C@H](OC)[C@H]23)[C@]1(OC(C)=O)C2[C@@H](OC(=O)c3ccccc3)C(O)(C[C@H]24)[C@@H](OC)[C@@H]1O,10.1% (inactive),–
CCN1C[C@]2(COC(=O)c3ccccc3N3C(=O)CC(C)C3=O)CC[C@H](OC)[C@@]34C5C[C@@H]6[C@@H](OC)C[C@@](O)(C5[C@H]6OC)[C@](O)([C@@H](OC)C23)[C@@H]14 (stereo not given in full),-6.86% (inactive),–
O=C1/C(=C\c2ccccc2)C[C@@]2(O)[C@H]3Cc4ccc(O)c5c4[C@@]2(CCN3CC2CC2)[C@@H]1O5,-9.17% (inactive),–
CC(C)[C@]1(O)[C@@H](OC(=O)c2ccc[nH]2)[C@@]2(O)[C@@]3(C)C[C@]4(O)O[C@@]5([C@H](O)[C@@H](C)CC[C@]35O)[C@@]2(O)C41C,15% (inactive),–
N[C@H](C(=O)O)c1cc(=O)[nH]o1,17% (inactive),–
Cc1ccc(C[N+](C)(C)C)o1,–,inactive
CCOC(=O)CN1C(=O)CC(C[C@@H](O)C2C[C@@H](C)C[C@H](C)C2=O)CC1=O (stereo not given in full),-4.64% (inactive),–
Fc1ccc(C(OCCN2CCN(C/C=C/c3ccccc3)CC2)c2ccc(F)cc2)cc1,3.1% (inactive),–
C=CCN1CC[C@]23c4c5ccc(O)c4O[C@@H]2C(=O)CC[C@]3(O)[C@H]1C5,4.95% (inactive),–
CN1Cc2ccccc2[C@@H]2c3cccc4[nH]cc(c34)C[C@H]21,–,inactive
C[C@@]1(CO)[C@H](O)CC[C@@]2(C)[C@H]1CC[C@H]1C[C@@H]3C[C@@]12CC[C@]3(O)CO,11.5% [at 104 µM] (inactive),–
O=C1Nc2ccccc2C2(CCN(CCc3ccc(C(F)(F)F)cc3)CC2)O1,-5.45% (inactive),–
CC[C@H](Oc1ccc(Cl)cc1)C(=O)OC1C[C@H]2CC[C@@H](C1)N2C (stereo not given in full),8.83% (inactive),–
COC(C/C=C/C=C/CC/C=C\CC(C)/C=C\C(=C/C(=O)O)CC(=O)O)/C(C)=C\C=C(/C)C(=O)O (stereo not given),8.89% [at 6.83 µM] (inactive),–

SMILES,"activity change, negative = inhibition",Potency
Oc1ccc2c3c1O[C@H]1c4c(c5ccccc5n4Cc4ccccc4)C[C@]4(O)[C@H](C2)N(CC2CC2)CC[C@@]314,0.0189% (inactive),–
CN1CCN(C(=O)O[C@@H]2c3nccnc3C(=O)N2c2ccc(Cl)cn2)CC1,-6.73% (inactive),–
N[C@@H](Cn1ccc(=O)n(Cc2ccc(C(=O)O)cc2)c1=O)C(=O)O,3.16% (inactive),–
CC(C)(c1ccc(OCC2CO2)cc1)c1ccc(OCC2CO2)cc1 (stereo not given),–,inactive
CN(C(=O)Cc1ccc(Cl)c(Cl)c1)C(CN1CCCC1)c1cccc(N=C=S)c1 (stereo not given),-3.31% (inactive),–
CC1OC(=O)[C@@H](C(C)C)NC(=O)C(C(C)C)OC(=O)[C@H](C(C)C)NC(=O)C(C)OC(=O)[C@@H](C(C)C)NC(=O)C(C(C)C)OC(=O)[C@H](C(C)C)NC(=O)C(C)OC(=O)[C@@H](C(C)C)NC(=O)C(C(C)C)OC(=O)[C@H](C(C)C)NC1=O (stereo not given in full),12.9% (inactive),–
C(=C\c1ccccc1)/CN1CCN(CCOC(c2ccccc2)c2ccccc2)CC1,2.57% (inactive),–
N[C@@H](CCCCP(=O)(O)O)C(=O)O,-16.2% (inactive),–
COc1ccc2c3c([nH]c2c1)C(C)=NCC3,–,21.2 µM (active)
c1ccc(C[C@@H](c2ccccc2)N2CCCCC2)cc1,12.6% (inactive),–
NC(=NCCc1ccc(I)cc1)SCCCc1cnc[nH]1,–,inactive
CCCCC/C=C\C/C=C\C/C=C\C=C\[C@H](CCCC(=O)O)OO,7.53% [at 0.59 µM] (inactive),–
CC1=C(O)C(=O)[C@@H]2O[C@@H]2C1=O,9.42% (inactive),–
C[C@](N)(CCP(=O)(O)O)C(=O)O,6.15% (inactive),–
CCCN(CCC)[C@@H]1CCc2c(OC)cccc2[C@@H]1C,–,inactive
CC(C)(O)[C@H]1O[C@@H]2CC[C@]3(C)[C@@]4(C)c5[nH]c6ccccc6c5C[C@@H]4CC[C@]3(O)C2=CC1=O,0.708% (inactive),–
Oc1ccc2c3c1O[C@H]1c4[nH]c5c(c4C[C@@]4(O)[C@@H](C2)N(CC2CC2)CC[C@]314)C[C@]1(O)[C@H]2Cc3ccc(O)c4c3[C@@]1(CCN2CC1CC1)[C@@H]5O4,3.02% (inactive),–
C[C@@H](Cc1ccc(OCC(=O)O)cc1)NC[C@H](O)c1cccc(Cl)c1,10.1% (inactive),–
O=C(NC1CCCCC1)c1cn(CCN2CCOCC2)c2cc(Cl)ccc2c1=O,6.39% (inactive),–
CN1[C@@H]2CC[C@H]1CC(OC(c1ccc(F)cc1)c1ccc(F)cc1)C2 (stereo not given in full),10.2% (inactive),–
